The record followed here is ChEMBL document CHEMBL3433997, “St. Jude Leishmania screening dataset” (2016).

Common to all, as to format: functional
Experiment [1] has as its target Solute carrier family 2, facilitated glucose transporter member 1 (Homo sapiens) (UniProt P11166). As to the kind of experiment: ST_JUDE_LEISH: Cytotoxicity at 2uM final concentration against transgenic Leishmania Mexicana promastigotes LmGLUT1 that are glucose transport deficient and complemented with the human glucose transporter GLUT1. Activity is measured by DNA content using SYBR green in vitro.

In experiment [2] the target is Hexose transporter 1 (Plasmodium falciparum) (UniProt O97467). Briefly: ST_JUDE_LEISH: Cytotoxicity at 2uM final concentration against transgenic Leishmania Mexicana promastigotes LmPfHT that are glucose transport deficient and complemented with the Plasmodium falciparum hexose transporter. Activity is measured by DNA content using SYBR green in vitro.
Experiment [3] deals with Glucose transporter (Leishmania mexicana) (UniProt O61059). Briefly: ST_JUDE_LEISH: Cytotoxicity at 2uM final concentration against transgenic Leishmania Mexicana promastigotes LmGT2 that are glucose transport deficient and complemented with the L. Mexicana glucose transporter 2. Activity is measured by DNA content using SYBR green in vitro.

Chain of Solute carrier family 2, facilitated glucose transporter member 1 (Homo sapiens) (P11166 whole entry): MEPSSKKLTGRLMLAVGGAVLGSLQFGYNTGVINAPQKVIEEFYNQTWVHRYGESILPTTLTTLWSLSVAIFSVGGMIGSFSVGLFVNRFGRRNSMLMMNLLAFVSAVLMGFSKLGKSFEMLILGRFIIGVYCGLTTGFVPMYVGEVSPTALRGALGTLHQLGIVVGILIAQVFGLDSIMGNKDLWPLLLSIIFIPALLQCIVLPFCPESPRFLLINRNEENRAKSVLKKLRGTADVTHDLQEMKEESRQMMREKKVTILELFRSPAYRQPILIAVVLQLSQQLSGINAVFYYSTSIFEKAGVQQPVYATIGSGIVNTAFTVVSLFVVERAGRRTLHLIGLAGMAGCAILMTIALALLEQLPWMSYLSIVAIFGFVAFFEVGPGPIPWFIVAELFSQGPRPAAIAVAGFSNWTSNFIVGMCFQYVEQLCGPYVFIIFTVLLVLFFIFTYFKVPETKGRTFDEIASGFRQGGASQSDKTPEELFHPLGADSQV

The term inhibition denotes the drop in the measured response relative to a control, in per cent. For `O=C(NC1CCCCC1)N(CCCn1ccnc1)Cc1csc(-c2ccc(CNCc3ccccc3)cc2)n1`, the results for the inhibition in experiment [1], in experiment [2] and in experiment [3] were 0.1%, 0.82% and 1.34%, respectively.

On to `Cc1nc(-c2cccc(NC(C)C(=O)Nc3cc(C(F)(F)F)ccc3N3CCOCC3)c2)cs1` (stereo not drawn), for which the inhibition in experiment [1] is 0.08%; in experiment [2], 0.47%; in experiment [3] it was 0.96%.

As for `O=C(Nc1ccc(Cl)cc1)OCCn1nnnc1C(c1ccc(Cl)cc1)N1CCOCC1` (stereo not drawn), the inhibition in experiment [1] was 2.79%; in experiment [2], 0.7%; in experiment [3] it was 2.38%.

With `CCN(CCN(C)C)Cc1ccc(-c2ccc(NS(=O)(=O)c3cccc4cccnc34)cc2)cc1`, the inhibition in experiment [1] was 14%; in experiment [2] it was 11.3%; in experiment [3], 6.11%.

Take `CS(=O)(=O)CCNCc1ccc(-c2ccc3ncnc(Nc4ccc(OCc5ccccc5)c(Cl)c4)c3c2)o1`: the inhibition in experiment [1] was -0.18%; in experiment [2], -1.51%; in experiment [3], -1.49%.

For `O=C(/C=C/c1ccc(Cl)c(Cl)c1)NCCCCCN1CCC(CCNC(=O)C2(c3ccc(Cl)cc3)CC2)CC1`, the results for the inhibition in experiment [1], in experiment [2] and in experiment [3] were 16.5%, 6.12% and 3.58%, respectively.

For `COc1ccccc1NC(=O)NC1CCN(CCCCCNC(=O)/C=C/c2ccc(Cl)c(Cl)c2)CC1`, the values for the inhibition in experiment [1], in experiment [2] and in experiment [3] were 1.87%, 2.75% and 2.7%, respectively.

In the case of `C1=CN(Cc2ccccc2)C=CC1=C1C=Nc2ccccc21`, the inhibition in experiment [1] came out at 12.1%; in experiment [2] it was 10.4%; in experiment [3] it was 8.71%.

Consider `O=C(Nc1ccc2c(c1)CCN2C1CCN(Cc2csc3ccccc23)C1)c1ccco1` (stereo not drawn), for which the inhibition in experiment [1] stood at 2.05%; in experiment [2], 2.08%; in experiment [3], 1.45%.

For `O=C(Nc1ccc(OC2CCN(Cc3ccccc3)C2)c(Cl)c1)c1cccs1` (stereo not drawn), the inhibition in experiment [1] is 1.18%; in experiment [2] it was 1.06%; in experiment [3], 1.66%.

Take `Cc1cccc2nc(-c3ccc(-c4ccc(CNCc5ccc(CN)cc5)cc4)s3)[nH]c12`: the inhibition was determined as 5.43% in experiment [1], 8.51% in experiment [2] and 0.48% in experiment [3].

For `CC(=O)c1cccc2cc(C(=O)NC3CCC(CCN4CCc5ccc(C#N)cc5C4)CC3)[nH]c12` (stereo not drawn), the inhibition in experiment [1] is 2.35%; in experiment [2], 2%; in experiment [3] it was -0.27%.

As to `Cc1cc(-c2ccc(O)c(CNC3CCCCC3)c2)cnc1N`, the inhibition is 0.43% in experiment [1], 10.3% in experiment [2] and 0.95% in experiment [3].

`Cn1nc(-c2ccc(NC(=O)Nc3ccc4ccccc4c3)c(F)c2)c2cnc(NCCN3CCOCC3)nc21`: the inhibition in experiment [1] stood at 5.52%; in experiment [2], 4.79%; in experiment [3], 1.17%.

With `O=C(NNC(=O)c1ccc(CN2CCC(c3nc4ccccc4[nH]3)CC2)cc1)Nc1ccc(Oc2ccccc2)cc1`, the inhibition was determined as 2.4% in experiment [1], 2.34% in experiment [2] and 1.36% in experiment [3].

As for `O=C(O)c1ccc2nc(-c3ccccn3)c(-c3ccccn3)nc2c1`, the figures for the inhibition in experiment [1], in experiment [2] and in experiment [3] were -0.91%, -3.35% and -0.14%, respectively.

As for `Cc1cccc(-c2nn(-c3ccccc3)c3[nH]c(=O)c(CNC4CCCC4)cc23)c1`, the inhibition is 2.26% in experiment [1], 2.39% in experiment [2] and -0.29% in experiment [3].

Regarding `COc1ccc2nccc([C@@H](O)CN3CCC(NC(=O)C(c4cc5ccccc5o4)N4CCN(c5ccccc5)CC4)CC3)c2c1` (stereo partly drawn), the inhibition in experiment [1] was 5.51%; in experiment [2], 2.83%; in experiment [3], 2.54%.

On to `CC(C)C[C@@H](C(=O)Nc1ccc(Cc2ccc(NC(=O)[C@H](CC(C)C)N(C)C(=O)OC(C)(C)C)cc2)cc1)N(C)C(=O)OC(C)(C)C`, for which the inhibition in experiment [1] is 0.03%; in experiment [2], -1.12%; in experiment [3] it was -0.46%.

`COc1ccc2nccc([C@H](O)CN3CCC(NCc4nc5cccc(F)c5[nH]4)CC3)c2c1`: the inhibition worked out at 3.63% in experiment [1], 1.1% in experiment [2] and 2.36% in experiment [3].

As to `N#Cc1cccc(C(=O)Nc2ccc(-c3cccc(CN4CCCC4)c3)cc2)c1`, the results for the inhibition in experiment [1], in experiment [2] and in experiment [3] were 55.6%, 6.55% and 7.42%, respectively.

`Nc1nc(N)c2c(Cc3ccccc3)cccc2n1`: the inhibition in experiment [1] was found to be 0.09%; in experiment [2] it was 4.13%; in experiment [3], 2.02%.

With `CN1CCN(c2ccc(-c3cc(-c4ccncc4)c(-c4ccc(Cl)c(O)c4)o3)cc2)CC1`, the inhibition in experiment [1] was -0.86%; in experiment [2], 0%; in experiment [3], -1.14%.

Turning to `Cc1c(F)cc(C(=O)NC2CC2)cc1-c1ccc2c(cnn2S(=O)(=O)c2ccc(Cl)s2)c1`, the inhibition worked out at 3.04% in experiment [1], 1.53% in experiment [2] and 0.9% in experiment [3].

On to `C=CCNC(=O)CCCNC(=N)N`, for which the results for the inhibition in experiment [1], in experiment [2] and in experiment [3] were 1.5%, 1.22% and -0.35%, respectively.

As to `CCCN(CCC)CCCNc1ccc(C(=O)Nc2ccc(OCC)cc2)cc1[N+](=O)[O-]`, the inhibition in experiment [1] worked out at 32.8%; in experiment [2], 19.4%; in experiment [3], 5.32%.

`CCc1ccc(S(=O)(=O)Nc2cccc(CCN3CCC(N4CCCCC4)CC3)c2)cc1`: the inhibition in experiment [1] was 1.95%; in experiment [2] it was 1.48%; in experiment [3], -0.34%.

As for `O=C(C=Cc1ccc(Cl)c(Cl)c1)NCCCCCN1CCC(CCCNC(=O)c2ccc3c(c2)OCO3)CC1`, the results for the inhibition in experiment [1], in experiment [2] and in experiment [3] were 4.5%, 4.24% and -3.71%, respectively.

For the compound `Cc1cc(C(=O)Nc2ccc(-c3nc4ccccc4[nH]3)cc2)ccc1[N+](=O)[O-]`, the inhibition was 3.49% in experiment [1], 1.97% in experiment [2] and -1.54% in experiment [3].

Regarding `O=C(Nc1ccc(-c2cccc(-c3nc4cc(C(F)(F)F)ccc4[nH]3)c2)cc1)c1cccnc1`, the inhibition in experiment [1] was 0.28%; in experiment [2] it was 0.06%; in experiment [3] it was -1.11%.

In the case of `COc1ccc(NS(=O)(=O)c2ccc(Oc3nc(C)nc4sc5c(c34)CCCC5)cc2)cc1`, the results for the inhibition in experiment [1], in experiment [2] and in experiment [3] were 3.13%, 3.7% and 2.29%, respectively.

Take `COc1cccc(C(=O)NC(c2ccccc2OC)c2cc(Cl)c3cccnc3c2O)c1` (stereo not drawn): the inhibition in experiment [1] is -1.87%; in experiment [2], -2.45%; in experiment [3], 0.13%.

Regarding `Cc1cc(C2CCN(CCCCNC(=O)c3ccc(NC(=O)c4ccc(Cl)cc4)cc3)CC2)c(C)cc1OCCN(C)C`, the figures for the inhibition in experiment [1], in experiment [2] and in experiment [3] were 9.34%, 8.76% and 9.76%, respectively.

`COc1cc(NC(=O)/C=C/c2ccccc2OC(F)(F)F)cc(OCCN2CCC(O)(c3ccccc3)CC2)c1`: the results for the inhibition in experiment [1], in experiment [2] and in experiment [3] were 7.57%, 5.55% and 5.81%, respectively.

Consider `O=C(CN1CCC2(CCC1=O)CC(=O)c1ccccc1O2)NCCN1CCOCC1` (stereo not drawn), for which the inhibition was found to be 2.45% in experiment [1], 7.44% in experiment [2] and 4.93% in experiment [3].

Regarding `CC1c2cccc(O)c2CCN1CCc1ccc(Cl)c(Cl)c1` (stereo not drawn), the figures for the inhibition in experiment [1], in experiment [2] and in experiment [3] were 12.5%, 7.34% and 5.5%, respectively.
